# In PubChem BioAssay AID1461 (National Center for Advancing Translational Sciences (NCATS), 2008):
# Among all 220,000 compounds or so, about 2,300 (1%) were called active. About 6% were inconclusive and are not listed. The sample as a whole holds a higher share of actives than the screen did. A number with no mark means an inactive call. Calls follow the shape of the dose curve; as a rule, active = well fitted inhibition curve with a large enough effect; inconclusive = small, poorly fitted or top-dose-only effect, or effect the other way; inactive = no such curve, though single readings can be large or run the other way.
# Target: Neuropeptide S receptor (Homo sapiens) (UniProt Q6W5P4)
# Assay: qHTS Assay for Antagonists of the Neuropeptide S Receptor: cAMP Signal Transduction; also: nearly all actives have a fitted effect of over 50% in size
# Details: CHO-NPSR cells, cAMP TR-FRET, antagonist mode; series mostly up to 38.3 µM; activity change, negative = inhibition: at the top concentration
# Source text: NIH Chemical Genomics Center [NCGC] NIH Molecular Libraries Probe Production centers Network [MLPCN] MLPCN Grant: X01-DA026210-01 Assay Submitter (PI): Heilig, Markus Alexander NCGC Assay Overview: Neuropeptide S receptor (NPSR), previously known as GPR154, is a recently de-orphanized G protein coupled receptor. Its endogenous ligand is the 20 amino acids peptide Neuropeptide S (NPS). […] NPS and its receptor are found in various tissues. Specifically they are highly expressed in brain areas that have been implicated in modulation of arousal, stress and anxiety. Central administration of NPS in mice produces an unusual profile of activity by inducing wakefulness and arousal, while at the same time suppressing anxiety. Therefore, NPSR may represent a novel drug target for the treatment of sleep and anxiety disorders. To identify NPSR antagonists, we developed a cell-based cAMP assay. NPS can stimulate the production of cAMP in Chinese hamster ovary cells stably expressing NPS receptor. This change in intracellular cAMP level can be detected by a homogeneous LANCE cAMP assay based on the TR-FRET (time resolved fluorescence resonance energy transfer) between a europium-labeled cAMP tracer complex and a cAMP-specific antibody labeled with Alexa Fluor 647. The europium-labeled cAMP tracer complex is formed by the tight interaction between Biotin-cAMP (b-cAMP) and streptavidin labeled with Europium-W8044 chelate (Eu-SA). Light pulse at 320 nm excites the europium of the cAMP tracer and the energy emitted is transferred to the Alexa molecule bound to the cAMP antibody, generating a TR-FRET signal at 665 nm. Residual energy from the europium will produce a light at 620 nm. The native unlabeled cAMP from cell lysates competes with the europium-cAMP tracer for antibody binding and reversely reduces the emission signal of Alexa by interrupting FRET between the two labeled molecules. Both emission signals from the FRET donor (620 nm) and the acceptor (665 nm) can be detected by a plate reader in the TRF mode. Expression of result in fluorescence ratio (665 nm/620 nm) helps to normalize differences due to cell density and reagent dispensing. This assay was successfully optimized to a 1536-well plate format.
# NCGC Assay Protocol Summary: A Chinese hamster ovary (CHO) cell line stably expressing the NPS receptor (CHO-NPSR) was obtained from Dr. Heilig lab at NIAAA and maintained in F-12 Kaighn's media (Invitrogen, Carlsbad, CA, 21127) supplemented with 10 % FBS, 100 units/ml penicillin, 100 ug/ml streptomycin and 250 ug/ml geneticin at 37C, 5% CO2 in a humidified atmosphere. Before the assay, aliquots of cells were frozen and stored at -135C. The assay was performed in 1536-well format. Data are reported for both the ratio of the two emission wavelengths, and also for the component 'donor' channel, Em2=620. Data were normalized to the controls for basal activity (DMSO only) and 100% inhibition (No NPS control). IC50 values were determined from concentration-response data modeled with the standard Hill equation. NPS 1536-well assay protocol: (1) Fresh or frozen CHO-NPSR cells were suspended in F-12 Kaighn's media supplemented with 10 % FBS, 100 units/ml penicillin and 100 ug/ml streptomycin. Cells were plated at 4 ul/well (1200 cells) to white, tissue culture treated 1536-well plates, and then cultured at 37C, 5 % CO2 for 16 to 30 hours. (2) Add 23 nl/well of compound in DMSO solution. The final titration for each compound was between 0.6 nM and 46 uM. (3) Add 1 ul of stimulation reagent (1X HBSS buffer, 5 mM HEPES, 0.1% BSA, 500 uM RO-201724 (Sigma-Aldrich, B8279), 1.5% Alexa 647-labeled anti-cAMP antibody (from Perkin Elmer), 100 nM NPS) (4) Incubation at 37C, 5 % CO2 for 60 min. (5) Add 1 ul/well detection reagent. Detection reagent was prepared by adding biotin labeled cAMP (4%), streptavidin labeled with Europium-W8044 chelate (1.33%) and TritonX-100 (1%) to detection buffer. […]
# % is scaled to controls: 0 for no effect and ±100 for the full control effect; potency is read from the fitted curve at half-maximal effect.
# Chain of Neuropeptide S receptor (Homo sapiens) (Q6W5P4 whole entry, looked up): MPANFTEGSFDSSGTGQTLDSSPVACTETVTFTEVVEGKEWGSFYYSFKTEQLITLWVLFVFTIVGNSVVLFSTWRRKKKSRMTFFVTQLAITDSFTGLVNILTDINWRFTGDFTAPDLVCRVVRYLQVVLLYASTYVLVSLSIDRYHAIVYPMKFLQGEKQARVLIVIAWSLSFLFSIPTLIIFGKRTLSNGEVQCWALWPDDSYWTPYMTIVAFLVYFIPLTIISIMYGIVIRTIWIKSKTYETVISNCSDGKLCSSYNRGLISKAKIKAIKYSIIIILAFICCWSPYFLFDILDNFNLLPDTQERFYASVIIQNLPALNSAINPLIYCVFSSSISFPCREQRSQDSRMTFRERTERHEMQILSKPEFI
Compound,"activity change, negative = inhibition",Potency
COc1ccc(C(=O)Cc2cnn(-c3ccccc3)c2)c(O)c1,-8.11% [at 46.1 µM],
Cc1cccc2cc(CN(Cc3ccc4c(c3)OCO4)Cc3nnnn3C3CCCC3)c(=O)[nH]c12,,12.6 µM (active)
Cc1ccc(CSc2nnc(-c3cnccn3)n2C)cc1,25.9%,
S=c1[nH]c2ccccc2c2ccccc12,-17.7%,
Cc1ccc(SC(CC(=O)c2ccc(C(C)(C)C)cc2)C(=O)O)cc1 (stereo unspecified),,10 µM (active)
CCOC(=O)CN(Cc1ccc(OC)c(OC)c1)S(=O)(=O)c1ccc(OC)cc1,-11.5% [at 46.1 µM],
Cc1cc(-c2nc(C)c(-c3nnc(SCC(=O)Nc4ccccc4)n3C)s2)no1,5.55%,
CC(C)OP(=O)(OC(C)C)C(Nc1ccccc1)c1cccc([N+](=O)[O-])c1 (stereo unspecified),-43.6%,
N#CCCCn1c(O)c(N=NC(=O)C(O)c2ccccc2)c2ccccc21 (stereo unspecified),-19.2%,
O=C(Nc1ccccc1)Nc1nnc(COc2ccccc2F)s1,-5.72%,
N#C/C(=C\N1CCOCC1)S(=O)(=O)c1ccc(Cl)cc1,14.9%,
C=CCn1c(N)c(C(=O)OCC(C)C)c2nc3ccccc3nc21,-1.13% [at 46.1 µM],
C=CCNC(=O)CSc1nc2scc(-c3ccco3)c2c(=O)n1CC=C,-7.73%,
CC1=NNC(=O)C1CCC(=O)N/N=C(\C)c1ccc(Cl)cc1 (stereo unspecified),-8.4%,
Brc1ccc2ncnc(NCc3cccnc3)c2c1,48.1%,
Cc1ccccc1CSc1nnc(CCCCCNC(=O)OC(C)(C)C)o1,-26%,
CCOC(=O)c1cc2c(=O)n3ccccc3nc2n(CC(C)C)c1=NC(=O)c1c(-c2c(F)cccc2Cl)noc1C,,3.98 µM (active)
COC(=O)c1cc(C(=O)OCC(=O)Nc2cc(C)on2)cc([N+](=O)[O-])c1,-14.2%,
COC(C[C@@H](O)[C@H](C)[C@H](O)COCc1ccccc1)OC,21.1%,
Cn1cnc(S(=O)(=O)Nc2ccc3c(c2)OCCO3)c1,9.08%,
CC(=O)NC(=S)Nc1ccc(NC(=S)NC(=O)c2ccc([N+](=O)[O-])cc2)cc1,14.8%,
O=C(NNC(=O)c1csc(-c2cccnc2)n1)Nc1ccc(Cl)cc1,-1.58%,
CC(=O)c1cc(NC(=O)c2ccccc2)c(=O)oc1/C=C/N(C)C,,10 µM (active)
O=C(COc1ccccc1)N1CCN=C1SCc1cccc(F)c1,-1.12%,
O=C(Nc1ccccc1Cl)/C(Cl)=C(\Cl)S(=O)c1ccccc1 (stereo unspecified),,7.94 µM (active)
O=c1c2ccccc2c(-c2ccccc2)nn1Cc1ccccc1,-19.8%,

Compound,"activity change, negative = inhibition",Potency
O=C(NCC(c1cccs1)N1CCOCC1)c1cc(-c2ccccn2)nc2ccccc12 (stereo unspecified),7.93%,
Cc1ccc2cc(/C=N/Nc3ccc(C(=O)O)cc3)c(Cl)nc2c1,-22.4%,
O=C(O)C1CCN(c2ccc([N+](=O)[O-])cc2[N+](=O)[O-])CC1,1.93%,
S=c1[nH]nc(-c2cccnc2)n1/N=C/C(Cl)=C\c1ccccc1,-30.4%,
COCc1cc(=O)[nH]c(-c2ccc(C(F)(F)F)cc2)n1,-8.06%,
Cn1c(S(=O)(=O)O)nc2ccccc21,22.2%,
O=C(CN1CCCCC1)Nc1ccccc1Cl,-3.09%,
Cn1cc(S(=O)(=O)NC(c2ccccc2)c2ccccc2)c(=O)n(C)c1=O,11.3%,
Cn1c(SCC(=O)c2ccc(F)cc2)nnc1-c1ccccn1,-7.53%,
C/C(=N/OC(=O)c1c(-c2c(F)cccc2Cl)noc1C)c1cnccn1,21.6%,
CC1CCCCC1NC(=O)/C(C#N)=C/C=C/c1ccccc1[N+](=O)[O-] (stereo unspecified),,10 µM (active)
O=C(O)CC12CC3CC(C1)CC(n1ncc(NCc4ccc(F)cc4)c(Cl)c1=O)(C3)C2,-4.32%,
Cc1[nH]nc(-c2ccc(OCc3cnn(-c4ccccc4)c3)cc2O)c1Oc1ccc(Cl)cc1,,10 µM (active)
O=c1c2cc(-c3ccccc3)sc2nc2n1N=C(c1cccs1)CS2,12.2%,
C=CCCN(Cc1ccccc1)S(=O)(=O)c1ccccc1Br,-39.7%,
Cn1nnc(NC(=S)NC(=O)c2ccccc2)n1,20.6%,
Cc1ccc(-c2csc(NC(=O)c3cccs3)n2)cc1,-24.1% [at 46.1 µM],
COc1ccc(CCNC(=O)C(Sc2ccccn2)c2ccccc2)cc1OC (stereo unspecified),-4.36%,
Cc1cc(C)c2c3c(sc2n1)C(c1ccccc1)C(C#N)=C(N)O3 (stereo unspecified),,10 µM (active)
COCCN(CCOC)C(=S)Nc1ccccc1Cl,8.02%,
O=C(CCCl)Nc1ccc(S(=O)(=O)NCc2ccco2)cc1,9.32%,
O=C(CNCc1cccs1)Nc1cc(S(=O)(=O)N2CCCC2)ccc1Cl,-21.1%,
CCC(C)NC(=O)c1c(N)n(/N=C/c2cccs2)c2nc3ccccc3nc12 (stereo unspecified),1.21% [at 46.1 µM],
C#CCO[C@@H]1C[C@H](n2cnc3c(=O)[nH]c(NC(=O)C(C)C)nc32)O[C@@H]1CO,10.8%,
CCC(C)N1C(=S)SC(C)(C)C1N(O)C(=O)NC1CCCCC1 (stereo unspecified),-8.21%,
